Measured values taken from the supplement of paper PMC10849652.
The full data set covers some 8,800 targets. This sample favours those with a hit. About 0.5% of all pairs of compound and target were hits. A number with no mark means an inactive call.

Key:
Experiment in all cases: log2 fold change, soluble protein after heating vs DMSO (PISA); higher = thermal stabilisation; K562 lysate, 10 uM; active = over 0.2 and 3.5 SD of the protein, either way, in both replicates (recomputed)
[1] = compound: CN1CC[C@H](c2c(O)cc(O)c3c(=O)cc(-c4ccccc4Cl)oc23)[C@H](O)C1 [alvocidib]
How it was run: (§1)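 Values give the log-two fold change in thermal stability against solvent controls, from duplicates. Crude K562 extract at 1 mg/mL protein, made by dounce homogenisation in PBS pH 7.4 with 1 mM MgCl2, was treated with 10 μM compound for 30 min. After 3 min heating across 48°C-58°C, aliquots were pooled, adjusted to 0.5% NP-40 at 4°C and centrifuged at 21,000xg for 90 min. The supernatant was measured by TMTpro 16plex LC-MS/MS with channel sums equalised.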

[2] = compound: CN1CCc2c(c3ccccc3n2Cc2ccc(C(=O)NO)cc2)C1 [Tubastatin A]
How it was run: as §1

[3] = compound: CNC(=O)C1=CC=CC=C1NC2=NC(=NC=C2Cl)NC3=C(C=C(C=C3)N4CCOCC4)OC
How it was run: as §1

[4] = compound: CNC(=O)c1ccc(Nc2ncc(C(F)(F)F)c(NCc3nccnc3N(C)S(C)(=O)=O)n2)cc1 [defactinib]
How it was run: as §1

[5] = compound: CNc1nc(-c2ccc3c(N)n[nH]c3c2)cc(N2C[C@@H](C(=O)NC3CCCCC3)CC[C@H]2C)n1
How it was run: as §1

[6] = compound: COC(=O)N[C@@H](C)CNc1nccc(-c2cn(C(C)C)nc2-c2cc(Cl)cc(NS(C)(=O)=O)c2F)n1 [encorafenib]
How it was run: as §1

[7] = compound: COC(=O)[C@H](CCSC)NC(=O)C1=C(C=C(C=C1)NC[C@H](CS)N)C2=CC=CC=C2
How it was run: as §1

[8] = compound: COc1cc(Nc2ncc3c(n2)-c2ccc(Cl)cc2C(c2c(F)cccc2OC)=NC3)ccc1C(=O)O [alisertib]
How it was run: as §1

[9] = compound: COc1cc2nc(-c3cc(F)ccc3O)nc(N[C@@H]3CNC[C@H]3C(C)(C)O)c2cc1OC
How it was run: as §1

[10] = compound: COc1cc2ncnc(Nc3ccc(F)c(Cl)c3)c2cc1OCCCN1CCOCC1 [gefitinib]
How it was run: as §1

Sequence of UniProt Q9Y2H1 (Q9Y2H1 whole entry, looked up): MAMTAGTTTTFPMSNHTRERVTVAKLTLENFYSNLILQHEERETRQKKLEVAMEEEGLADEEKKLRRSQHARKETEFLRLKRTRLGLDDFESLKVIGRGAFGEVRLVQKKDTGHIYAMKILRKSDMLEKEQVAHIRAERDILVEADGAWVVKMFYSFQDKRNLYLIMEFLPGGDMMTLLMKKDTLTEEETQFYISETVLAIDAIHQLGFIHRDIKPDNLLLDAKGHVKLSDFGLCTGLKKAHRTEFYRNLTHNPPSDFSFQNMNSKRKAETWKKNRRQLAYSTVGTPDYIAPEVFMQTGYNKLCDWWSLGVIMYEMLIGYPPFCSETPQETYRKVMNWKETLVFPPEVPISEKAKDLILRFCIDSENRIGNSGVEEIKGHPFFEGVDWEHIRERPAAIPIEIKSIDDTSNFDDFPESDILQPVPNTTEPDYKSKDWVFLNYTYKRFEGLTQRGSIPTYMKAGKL
Sequence of UniProt O95391 (O95391 whole entry, looked up): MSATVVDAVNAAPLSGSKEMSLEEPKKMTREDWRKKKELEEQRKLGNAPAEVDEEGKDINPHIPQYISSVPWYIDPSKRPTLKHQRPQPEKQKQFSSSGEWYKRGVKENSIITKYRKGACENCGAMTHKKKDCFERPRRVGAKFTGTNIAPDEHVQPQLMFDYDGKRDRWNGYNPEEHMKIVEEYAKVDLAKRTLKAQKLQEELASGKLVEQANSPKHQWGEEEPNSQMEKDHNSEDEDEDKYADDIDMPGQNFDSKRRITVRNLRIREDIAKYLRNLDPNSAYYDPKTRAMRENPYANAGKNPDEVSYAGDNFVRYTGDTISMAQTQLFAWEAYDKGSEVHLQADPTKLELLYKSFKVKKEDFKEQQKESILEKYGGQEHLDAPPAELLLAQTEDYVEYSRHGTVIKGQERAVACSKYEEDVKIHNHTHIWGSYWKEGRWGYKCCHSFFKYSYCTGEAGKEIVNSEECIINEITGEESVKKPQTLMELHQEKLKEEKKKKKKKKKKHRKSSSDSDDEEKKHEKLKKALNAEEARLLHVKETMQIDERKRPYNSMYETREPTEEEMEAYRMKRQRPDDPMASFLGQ
Sequence of UniProt O60504 (O60504 whole entry, looked up): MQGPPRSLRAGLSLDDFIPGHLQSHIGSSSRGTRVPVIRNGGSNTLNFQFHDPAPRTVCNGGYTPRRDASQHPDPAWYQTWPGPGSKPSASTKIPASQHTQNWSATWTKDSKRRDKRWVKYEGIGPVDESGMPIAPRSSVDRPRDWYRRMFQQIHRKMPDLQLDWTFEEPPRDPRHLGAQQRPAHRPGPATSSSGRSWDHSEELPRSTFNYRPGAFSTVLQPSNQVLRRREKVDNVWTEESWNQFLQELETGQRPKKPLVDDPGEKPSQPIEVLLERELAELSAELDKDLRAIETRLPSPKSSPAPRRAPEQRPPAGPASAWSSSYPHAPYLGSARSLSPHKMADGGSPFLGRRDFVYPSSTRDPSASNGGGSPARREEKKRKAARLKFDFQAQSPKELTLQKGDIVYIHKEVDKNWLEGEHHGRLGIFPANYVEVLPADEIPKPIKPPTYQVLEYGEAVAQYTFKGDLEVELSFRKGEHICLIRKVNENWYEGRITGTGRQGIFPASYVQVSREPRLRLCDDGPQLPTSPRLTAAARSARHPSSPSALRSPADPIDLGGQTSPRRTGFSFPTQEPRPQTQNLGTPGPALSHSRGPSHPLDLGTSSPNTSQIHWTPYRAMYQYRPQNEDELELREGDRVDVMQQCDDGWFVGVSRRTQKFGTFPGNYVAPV
Sequence of UniProt Q8N196 (Q8N196 whole entry, looked up): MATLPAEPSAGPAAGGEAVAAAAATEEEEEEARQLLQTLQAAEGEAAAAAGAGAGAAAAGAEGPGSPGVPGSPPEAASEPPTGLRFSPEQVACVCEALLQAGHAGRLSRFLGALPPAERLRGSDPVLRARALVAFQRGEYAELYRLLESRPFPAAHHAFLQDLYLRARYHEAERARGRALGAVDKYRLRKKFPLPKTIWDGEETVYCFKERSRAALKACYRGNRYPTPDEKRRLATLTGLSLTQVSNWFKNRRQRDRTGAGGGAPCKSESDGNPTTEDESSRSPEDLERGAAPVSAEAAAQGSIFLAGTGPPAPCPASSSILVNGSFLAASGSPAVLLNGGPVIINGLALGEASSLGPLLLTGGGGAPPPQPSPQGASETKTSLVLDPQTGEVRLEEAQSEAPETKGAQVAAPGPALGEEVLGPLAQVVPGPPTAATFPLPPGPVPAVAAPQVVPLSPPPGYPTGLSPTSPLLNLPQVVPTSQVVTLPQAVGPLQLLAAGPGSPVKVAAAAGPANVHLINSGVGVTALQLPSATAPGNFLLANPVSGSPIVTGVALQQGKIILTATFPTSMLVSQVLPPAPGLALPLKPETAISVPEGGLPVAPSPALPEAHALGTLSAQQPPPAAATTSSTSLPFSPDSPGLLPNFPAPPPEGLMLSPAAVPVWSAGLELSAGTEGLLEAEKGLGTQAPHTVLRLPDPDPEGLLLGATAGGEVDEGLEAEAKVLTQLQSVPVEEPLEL
Sequence of UniProt Q6NXT4 (Q6NXT4 whole entry, looked up): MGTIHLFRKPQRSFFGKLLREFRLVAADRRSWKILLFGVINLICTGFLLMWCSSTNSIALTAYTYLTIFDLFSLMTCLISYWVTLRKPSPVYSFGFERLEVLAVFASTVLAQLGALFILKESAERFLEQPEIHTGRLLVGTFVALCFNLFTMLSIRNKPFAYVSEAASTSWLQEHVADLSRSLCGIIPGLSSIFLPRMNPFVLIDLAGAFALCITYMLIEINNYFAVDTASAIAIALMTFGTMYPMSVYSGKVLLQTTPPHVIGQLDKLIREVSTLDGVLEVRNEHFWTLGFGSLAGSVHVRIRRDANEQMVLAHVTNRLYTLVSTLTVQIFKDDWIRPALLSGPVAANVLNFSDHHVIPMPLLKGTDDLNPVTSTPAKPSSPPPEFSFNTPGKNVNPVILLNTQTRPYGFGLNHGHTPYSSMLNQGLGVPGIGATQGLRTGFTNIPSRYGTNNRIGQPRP
Sequence of UniProt P49281 (P49281 whole entry, looked up): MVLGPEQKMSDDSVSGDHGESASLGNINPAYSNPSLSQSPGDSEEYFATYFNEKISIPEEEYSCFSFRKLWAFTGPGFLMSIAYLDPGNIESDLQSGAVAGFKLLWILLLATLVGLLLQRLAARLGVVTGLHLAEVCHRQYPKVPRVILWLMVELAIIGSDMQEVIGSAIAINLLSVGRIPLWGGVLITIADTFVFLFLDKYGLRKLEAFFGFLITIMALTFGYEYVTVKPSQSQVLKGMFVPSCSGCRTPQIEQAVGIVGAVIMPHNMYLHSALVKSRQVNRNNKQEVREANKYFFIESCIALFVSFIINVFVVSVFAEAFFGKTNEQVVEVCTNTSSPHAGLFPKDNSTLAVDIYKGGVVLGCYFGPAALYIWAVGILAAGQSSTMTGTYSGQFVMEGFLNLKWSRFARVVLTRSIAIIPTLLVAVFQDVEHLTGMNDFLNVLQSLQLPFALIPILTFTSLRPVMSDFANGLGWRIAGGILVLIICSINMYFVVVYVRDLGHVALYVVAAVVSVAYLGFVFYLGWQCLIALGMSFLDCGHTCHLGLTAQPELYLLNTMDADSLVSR
Sequence of UniProt Q8NDV3 (Q8NDV3 whole entry, looked up): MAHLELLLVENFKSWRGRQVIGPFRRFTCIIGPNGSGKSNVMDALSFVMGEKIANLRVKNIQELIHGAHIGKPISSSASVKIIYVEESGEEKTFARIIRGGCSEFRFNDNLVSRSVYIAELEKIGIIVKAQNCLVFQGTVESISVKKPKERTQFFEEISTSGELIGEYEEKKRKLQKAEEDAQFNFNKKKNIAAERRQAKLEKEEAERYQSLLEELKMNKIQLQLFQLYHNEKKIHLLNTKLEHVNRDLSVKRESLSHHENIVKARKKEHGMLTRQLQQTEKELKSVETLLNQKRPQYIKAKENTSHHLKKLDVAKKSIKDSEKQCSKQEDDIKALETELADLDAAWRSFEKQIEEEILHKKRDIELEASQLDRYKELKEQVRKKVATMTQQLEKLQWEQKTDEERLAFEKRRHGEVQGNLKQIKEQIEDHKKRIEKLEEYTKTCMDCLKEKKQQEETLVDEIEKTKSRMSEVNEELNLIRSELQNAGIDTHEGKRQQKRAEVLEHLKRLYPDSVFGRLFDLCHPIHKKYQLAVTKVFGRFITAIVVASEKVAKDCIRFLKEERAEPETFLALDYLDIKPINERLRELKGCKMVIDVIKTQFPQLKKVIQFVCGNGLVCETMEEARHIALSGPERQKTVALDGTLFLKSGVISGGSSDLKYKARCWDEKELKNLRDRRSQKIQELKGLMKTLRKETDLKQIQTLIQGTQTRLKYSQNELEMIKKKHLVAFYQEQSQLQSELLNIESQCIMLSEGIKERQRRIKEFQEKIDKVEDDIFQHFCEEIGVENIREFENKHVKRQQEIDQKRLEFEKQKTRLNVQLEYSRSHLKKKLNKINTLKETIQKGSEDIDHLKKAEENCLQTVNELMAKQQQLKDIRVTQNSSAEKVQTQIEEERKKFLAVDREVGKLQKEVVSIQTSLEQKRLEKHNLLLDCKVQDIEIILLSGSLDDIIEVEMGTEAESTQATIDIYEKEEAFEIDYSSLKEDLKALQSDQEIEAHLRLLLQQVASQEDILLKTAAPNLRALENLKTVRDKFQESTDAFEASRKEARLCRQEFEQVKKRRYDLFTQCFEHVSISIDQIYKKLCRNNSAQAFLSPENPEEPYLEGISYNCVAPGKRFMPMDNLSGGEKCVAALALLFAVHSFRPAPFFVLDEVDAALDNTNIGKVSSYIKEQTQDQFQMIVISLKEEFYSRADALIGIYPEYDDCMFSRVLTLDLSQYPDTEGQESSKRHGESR
Sequence of UniProt Q15544 (Q15544 whole entry, looked up): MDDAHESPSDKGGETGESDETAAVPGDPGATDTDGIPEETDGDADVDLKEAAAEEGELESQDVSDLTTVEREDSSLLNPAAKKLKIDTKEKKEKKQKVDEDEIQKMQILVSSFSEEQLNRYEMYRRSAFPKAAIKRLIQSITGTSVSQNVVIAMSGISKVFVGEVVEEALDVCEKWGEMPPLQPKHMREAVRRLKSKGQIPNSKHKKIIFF

Target | log2 fold change [1] | log2 fold change [2] | log2 fold change [3] | log2 fold change [4] | log2 fold change [5] | log2 fold change [6] | log2 fold change [7] | log2 fold change [8] | log2 fold change [9] | log2 fold change [10]
SRPK1 (UniProt Q96SB4) | 0.286 (active) | -0.062 | 0.189 | 0.106 | 0.008 | -0.029 | 0.102 | 0.006 | 0.015 | 0.018
SND1 (UniProt Q7KZF4) | 0.009 | -0.121 | 0.015 | 0.019 | -0.019 | -0.019 | 0.195 | 0.026 | -0.004 | -0.017
SH3GL3 isoform 3 (UniProt Q99963) | -0.263 | -0.14 | 0.024 | -0.063 | 0.15 | 0.072 | -0.041 | -0.076 | 0.09 | 0.041
SMARCAD1 isoform 2 (UniProt Q9H4L7) | -0.007 | -0.13 | 0.037 | 0.03 | 0.003 | 0.029 | 0.052 | -0.018 | 0.004 | 0.028
SLC11A2 isoform 3 (UniProt P49281) | -0.032 | -0.047 | 0.031 | -0.001 | -0.008 | 0.063 | -0.027 | 0.128 | 0.021 | 0.295 (active)
SLC30A6 isoform 2 (UniProt Q6NXT4) | 0.023 | 0.126 | 0.016 | 0.011 | – | 0.003 | -0.322 (active) | 0.003 | -0.18 | -0.005
SYK (UniProt P43405) | -0.142 | -0.015 | -0.009 | -0.105 | 0.115 | 0.01 | 0.154 | – | 0.11 | -0.004
SLU7 (UniProt O95391) | -0.086 | -0.042 | -0.065 | 0.016 | -0.006 | 0.071 | 0.021 | 0.002 | – | 0.026
SORBS3 (UniProt O60504) | 0 | -0.095 | 0.032 | -0.062 | 0.059 | 0.02 | -0.143 | – | 0.065 | –
SMG7 (UniProt Q92540) | -0.003 | 0.008 | 0.018 | 0.076 | -0.017 | 0.025 | 0.202 | 0.015 | 0.132 | 0.032
SSNA1 (UniProt O43805) | 0.016 | 0.038 | 0.043 | -0.036 | 0.109 | 0.023 | -0.115 | 0.027 | -0.014 | 0.013
SIX5 (UniProt Q8N196) | 0.159 | 0.117 | 0.015 | – | 0.043 | – | – | 0.023 | 0.008 | 0.13
SZT2 (UniProt Q5T011) | -0.169 | 0.012 | -0.002 | – | 0.109 | -0.011 | -0.105 | -0.193 | -0.031 | 0.094
STK17A (UniProt Q9UEE5) | 0.182 | – | – | – | – | – | – | -0.291 | – | -0.141
SURF2 (UniProt Q15527) | -0.02 | -0.276 | – | 0.016 | 0.013 | -0.001 | -0.319 (active) | -0.005 | 0.011 | -0.041
SHB (UniProt Q15464) | -0.139 | -0.108 | 0.169 | – | 0.067 | – | – | – | 0.034 | –
SLC22A18 (UniProt Q96BI1) | -0.035 | – | 0.052 | -0.076 | – | 0.009 | -0.013 | – | -0.077 | –
STAU1 isoform 3 (UniProt O95793) | -0.06 | – | -0.044 | – | – | – | – | -0.068 | – | 0.03

Target | log2 fold change [1] | log2 fold change [2] | log2 fold change [3] | log2 fold change [4] | log2 fold change [5] | log2 fold change [6] | log2 fold change [7] | log2 fold change [8] | log2 fold change [9] | log2 fold change [10]
SLC39A13 (UniProt Q96H72) | – | -0.125 | -0.058 | – | – | – | – | – | – | –
SMC1B isoform 3 (UniProt Q8NDV3) | – | 0.038 | 0 | 0.147 | 0.028 | 0.039 | -0.03 | 0.027 | -0.03 | 0.044
SMYD3 (UniProt Q9H7B4) | – | -0.122 | -0.018 | 0.036 | 0.028 | 0.022 | 0.071 | -0.044 | 0 | 0.034
SNAPC2 (UniProt Q13487) | -0.034 | -0.117 | -0.005 | – | -0.175 | – | – | 0.014 | – | -0.044
STK17B (UniProt O94768) | – | -0.466 | 0.082 | – | 0.642 | – | – | 0.066 | – | 0.094
SLC12A6 isoform 2 (UniProt Q9UHW9) | – | -0.013 | -0.149 | – | -0.008 | 0.031 | 0.075 | – | -0.106 | –
SNIP1 (UniProt Q8TAD8) | – | – | – | – | – | – | – | -0.024 | – | -0.015
SMARCA4 isoform 4 (UniProt P51532) | 0.078 | 0.106 | -0.008 | – | 0.024 | -0.315 | 0.04 | -0.046 | -0.038 | -0.116
TAF11 (UniProt Q15544) | -0.015 | 0.014 | – | -0.151 | 0.137 | -0.155 | 0.398 (active) | -0.053 | 0.048 | 0.064
STK38L (UniProt Q9Y2H1) | – | -0.063 | 0.647 (active) | – | 0.06 | -0.036 | 0.193 | 0.06 | – | -0.049
SPA17 (UniProt Q15506) | -0.208 | 0.021 | – | 0.056 | 0.038 | -0.007 | -0.032 | – | -0.038 | –
TARDBP (UniProt K7EN94) | – | – | – | -0.197 | – | 0.224 | 0.04 | – | – | –
SPAG1 (UniProt Q07617) | – | 0.071 | – | -0.014 | – | – | – | – | -0.03 | –
TAOK2 (UniProt Q9UL54) | -0.053 | 0.046 | – | -0.001 | -0.015 | -0.033 | 0.055 | 0.02 | 0.02 | -0.009
STK3 isoform 2 (UniProt Q13188) | – | -0.075 | – | 0.205 | 0.015 | -0.046 | -0.068 | – | 0.269 | 0.002
TAF1B (UniProt Q53T94) | 0.175 | -0.083 | – | -0.024 | 0.614 | 0.073 | -0.13 | -0.177 | -0.047 | 0.016
SNRPD2 (UniProt K7EJB5) | – | -0.001 | -0.057 | -0.074 | 0.054 | -0.069 | 0.047 | 0.103 | 0.025 | 0.107
